Screening data as filed in PubChem.
MEKK3 PB1 HTS – raises or lowers MEK5 binding to the human MEKK3 PB1 domain; Q99759; bead-based flow cytometry, Alexa488-MEK5 binding to MEKK3; actives lie on both sides; 0 = blocked by unlabeled MEK5, 100 = vehicle; binding response (% of control), % at 10 µM; 290,000 tested, 1.4% active;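 active = binding response more than 3 SD above or below the average of its plate-row segment, actives on both sides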;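 note: Alexa488 bead fluorescence after subtracting the streptavidin-only scavenger bead signal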
MEKK2wt PB1 HTS – raises or lowers MEK5 binding to wildtype human MEKK2 PB1 domain. bead flow cytometry, Alexa488-MEK5 binding to MEKK2 WT; actives lie on both sides. binding response (% of control), % at 10 µM. 290,000 tested, 1.1% active; in the data active = binding response below about 67% or above about 130%
VLA-4 inh – inhibition in a human VLA-4 binding assay; VLA-4 expressing cells, ligand binding flow cytometry; P13612; 330,000 tested, 0.2% active; inhibition, % (about 7 µM as worked out from the volumes in the protocol); in the data active = inhibition above about 50%
MEKK2 mut-MEK5 – signal of MEK5 binding to mutant human MEKK2 PB1 domain. percent response, % at 10 µM. 290,000 tested, 0.35% active. bead flow cytometry, Alexa488-MEK5 binding to MEKK2 mutant. AID 1530; in the data active = percent response above about 24%, passing the limit was not always enough
MEKK2wt confirm – raises or lowers MEK5 binding to wildtype human MEKK2, retest. shares compounds with MEKK3 PB1 HTS. bead flow cytometry, Alexa488-MEK5 binding to MEKK2 WT; actives lie on both sides. binding response (% of control), % at 10 µM. 5,900 tested, 2.4% active. AID 1892; in the data active = binding response below about 16% or above about 210%; inactive = in between
MEKK2mut-MEK5 – signal of MEK5 binding to mutant human MEKK2, retest | shares compounds with MEKK3 PB1 HTS | bead flow cytometry, Alexa488-MEK5 binding to MEKK2 mutant | percent response, % at 10 µM | 5,900 tested, 2% active; in the data active = percent response mostly above about 71%, no sharp cut-off; inactive = mostly below about 38%;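 note: higher means compound restores mutant binding toward wildtype level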
MEKK3 confirm – confirmation of inhibitors of MEK5 binding to human MEKK3 | AID 1894 | 5,900 tested, 1.8% active | binding response (% of control), % at 10 µM | shares compounds with MEKK3 PB1 HTS | bead flow cytometry, Alexa488-MEK5 binding to MEKK3; hits give low values;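 active = binding response below 72% of control, or above a set upper limit, though filed actives all read lower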;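 note: lower values mean stronger disruption of MEK5 binding to MEKK3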
Of the large screens only hits and unclear results are named; the others gave an inactive call (follow-up assays come after a bar, where shown); [ ] = remark or other dose. This is a sample that favours compounds with a hit; in the whole collection about 2.2% have one here.

Cc1nn(C)cc1CN(C)C(=O)c1cc(-c2ccccc2)nc2ccc(Br)cc12	none
CC(=O)Nc1ccc(Nc2ncnc(N)c2[N+](=O)[O-])cc1	none
CNC(=S)NCc1ccc(OC)cc1	MEKK3 PB1 HTS 55[inhibitor] | MEKK2wt confirm inactive | MEKK2mut-MEK5 inactive | MEKK3 confirm inactive
COc1cc2c(cc1OC)C(c1cc3cccc(C)c3[nH]c1=O)N(C(=O)c1ccco1)CC2 (configuration not stated)	none
COc1ccc([C@@H]2[C@@H]3C(=O)N(C(C)(C)C)C(=O)[C@@H]3[C@]3(CC(C)C)C(=O)N(c4cccc(Br)c4)C(=O)N23)cc1	none
Cc1nn(CC(=O)Nc2ccccc2)c(=O)c2ccccc12	none
CCN(CC)c1ccc(NC(=O)c2cccnc2)cc1	MEKK2wt PB1 HTS 134 | MEKK2wt confirm inactive | MEKK2mut-MEK5 inactive | MEKK3 confirm inactive
COc1ccc(C2CC2/C(C)=N/OC(=O)c2ccc(F)cc2)cc1 (configuration not stated)	MEKK3 PB1 HTS 141 | MEKK2wt confirm inactive | MEKK2mut-MEK5 inactive | MEKK3 confirm inactive
COc1ccc(NS(=O)(=O)c2cccc(C(=O)NC3CCC(O)CC3)c2)cc1 (configuration not stated)	none
Cc1ccc(-n2c(O)c(/C=N/NC(=O)C3COc4ccccc4O3)c3ccccc3c2=O)cc1 (configuration not stated)	none
O=c1ccc2[n+]([O-])c3ccc(O)cc3oc-2c1	MEKK2wt PB1 HTS 50[inhibitor] (no result: VLA-4 inh) | MEKK2wt confirm inactive | MEKK2mut-MEK5 inactive | MEKK3 confirm inactive
COc1ccc2[nH]c(C)c(CCNC(=S)Nc3ccc(F)cc3)c2c1	none
COc1ccc(-c2n[nH]c(C)c2-c2cscn2)c(O)c1	MEKK3 PB1 HTS 133 | MEKK2wt confirm inactive | MEKK2mut-MEK5 inactive | MEKK3 confirm inactive
CC(C(=O)NC1CCCC1)N1CCN(Cc2ccccc2)CC1 (configuration not stated)	MEKK3 PB1 HTS 140 | MEKK2wt confirm inactive | MEKK2mut-MEK5 inactive | MEKK3 confirm inactive
CCN(CC(=O)Nc1c(F)cccc1F)C(=O)c1cccc(S(=O)(=O)N(C)c2ccccc2)c1	none (no result: MEKK3 PB1 HTS, MEKK2wt PB1 HTS, MEKK2 mut-MEK5)
Cc1c(Br)c(C(F)(F)F)nn1CC(=O)NCc1ccccc1	MEKK3 PB1 HTS 132.0 | MEKK2wt confirm inactive | MEKK2mut-MEK5 inactive | MEKK3 confirm inactive
Cc1c(Cl)cccc1NC(=O)c1ccc(-n2ccnc2)nc1	MEKK3 PB1 HTS 49[inhibitor], MEKK2wt PB1 HTS 50[inhibitor] | MEKK2wt confirm inactive | MEKK2mut-MEK5 inactive | MEKK3 confirm inactive
O=C(N/N=C/c1c(O)n(-c2ccccc2Cl)c(=O)c2ccccc12)C1COc2ccccc2O1 (configuration not stated)	MEKK3 PB1 HTS 137 | MEKK2wt confirm inactive | MEKK2mut-MEK5 inactive | MEKK3 confirm inactive
CC(C)C(=O)Nc1nnc(SCC(=O)NCc2ccco2)s1	MEKK3 PB1 HTS 139 | MEKK2wt confirm inactive | MEKK2mut-MEK5 inactive | MEKK3 confirm inactive
CC(C)CC(=O)NC(=S)Nc1cccc(NC(=O)c2ccccc2)c1	MEKK3 PB1 HTS 154 | MEKK2wt confirm inactive | MEKK2mut-MEK5 inactive | MEKK3 confirm inactive
CCc1nnc(NC(=O)/C=C/c2ccco2)s1	MEKK3 PB1 HTS 131 | MEKK2wt confirm inactive | MEKK2mut-MEK5 inactive | MEKK3 confirm inactive
CCCCN(CC)CCNC(=O)c1nn(-c2ccc(OC)cc2)c(=O)c2c1c1ccccc1n2C	MEKK2wt PB1 HTS 144.0 | MEKK2wt confirm inactive | MEKK2mut-MEK5 inactive | MEKK3 confirm inactive
Cc1ccc(NC(=O)CC2SC(=Nc3ccc(O)cc3)NC2=O)cc1 (configuration not stated)	MEKK3 PB1 HTS 133 | MEKK2wt confirm inactive | MEKK2mut-MEK5 inactive | MEKK3 confirm inactive
O=C(NCCCN1CCCC1)c1cc(Sc2ccc(F)cc2)nc2ccccc12	MEKK3 PB1 HTS 133 | MEKK2wt confirm inactive | MEKK2mut-MEK5 inactive | MEKK3 confirm inactive
NC(N)=N/N=C/c1ccccc1	none
CC(C)c1ccc(NC(=S)NC2CCN(Cc3ccccc3)CC2)cc1	none
Cc1cc(C(=O)C(=O)NC(C)C)c(C)n1-c1ccc([N+](=O)[O-])cc1	MEKK3 PB1 HTS 80[inhibitor] | MEKK2wt confirm inactive | MEKK2mut-MEK5 inactive | MEKK3 confirm inactive
COc1ccc(NC(=O)CSc2nnc3ccc(-c4cccnc4)nn23)cc1OC	none (no result: MEKK3 PB1 HTS, MEKK2wt PB1 HTS, MEKK2 mut-MEK5)
Cc1ccc(-c2nn(-c3ccccc3)cc2CNCc2ccccc2)cc1	MEKK2wt PB1 HTS 193 | MEKK2wt confirm inactive | MEKK2mut-MEK5 inactive | MEKK3 confirm inactive
COC(=O)C(c1ccccc1)N(Cc1cccc(CN(C(C(=O)OC)c2ccccc2)S(C)(=O)=O)c1)S(C)(=O)=O (configuration not stated)	none
CCCN1C(=O)/C(=C\C=C2\N(CC)c3ccccc3C2(C)C)SC1=S	MEKK2wt PB1 HTS 186, MEKK2 mut-MEK5 174 (no result: VLA-4 inh) | MEKK2wt confirm inactive | MEKK2mut-MEK5 inactive | MEKK3 confirm inactive
Cc1ccc(N/C(CSC(N)=O)=N/S(=O)(=O)c2ccccc2)cc1	MEKK3 PB1 HTS 125.0 | MEKK2wt confirm inactive | MEKK2mut-MEK5 inactive | MEKK3 confirm inactive
N#Cc1ccccc1S(=O)(=O)N1CCN(CC(O)CN2CCOCC2)CC1 (configuration not stated)	none (no result: MEKK3 PB1 HTS, MEKK2wt PB1 HTS, MEKK2 mut-MEK5)
COc1ccc(/C=C2/Sc3ccc(C(=O)NCCCN4CCOCC4)cc3NC2=O)cc1OC	none
Cc1ccc(Cn2cnc3ccccc32)cc1C	MEKK3 PB1 HTS 74[inhibitor] | MEKK2wt confirm inactive | MEKK2mut-MEK5 inactive | MEKK3 confirm inactive
COc1ccc(-c2c(-c3ccc(OCC(=O)NN)cc3O)n[nH]c2C(F)(F)F)cc1	MEKK3 PB1 HTS 130 | MEKK2wt confirm inactive | MEKK2mut-MEK5 inactive | MEKK3 confirm inactive
CN(C)CCNC(=O)C(=O)c1c(-c2ccccc2)cc2ccccn12	none
COc1cccc(C(=O)Nc2cc(NC(=O)c3cccs3)ccc2C)c1OC	MEKK2 mut-MEK5 24 | MEKK2wt confirm inactive | MEKK2mut-MEK5 inactive | MEKK3 confirm inactive
Cc1cc(C(=O)COC(=O)Cc2n[nH]c(=O)c3ccccc23)c(C)n1-c1ccc2c(c1)OCO2	MEKK3 PB1 HTS 139 | MEKK2wt confirm inactive | MEKK2mut-MEK5 inactive | MEKK3 confirm inactive
CCN1CC(CCN2CCOCC2)C(c2ccccc2)(c2ccccc2)C1=O (configuration not stated)	none (no result: VLA-4 inh)
O=C(Nc1ccc(C(F)(F)F)cc1)c1cc(S(=O)(=O)NCC2COc3ccccc3O2)ccc1F (configuration not stated)	MEKK3 PB1 HTS 136 | MEKK2wt confirm inactive | MEKK2mut-MEK5 inactive | MEKK3 confirm inactive
